Where “and” joins values, the source holds several entries; their conditions need not be identical. Equal entries are not always repeated. Inconclusive results are not listed. Values without a mark were called inactive. Calls of active or inactive are those of the source. The call rests on the fitted dose curve; in most records, active means well fitted curve in the direction sought with a large enough effect; inconclusive means small, poorly fitted or top-dose-only effect, or another doubt; inactive means no such curve, though single readings can be large or run the other way.

Here are results for 16 compounds from PubChem BioAssay (NCATS).
On the % scale 0 is the no-effect control and ±100 the full control effect; potency means the concentration at half of the fitted maximal effect.

The test in a line: qHTS Assay for Identifying Gametocytocidal Compounds (AID 743244).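 On max response: actives lower the fluorescent signal which means gametocytes are killed.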 As to conditions: P. falciparum 3D7 stage III-V gametocytes, alamarBlue, 72 h; max response: active compounds read low. The essentials:
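P. falciparum 3D7 stage III–V gametocytes (20,000 cells/well) were exposed to compounds for 72 h at 37 °C, 5% CO2. AlamarBlue was then added for 24 h; decreased resorufin fluorescence (Ex 525/Em 598 nm) indicated loss of viability.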
A general note: Quantitative high-throughput screening tests each substance at several concentrations.
`COc1cc2c(CCNC(C)=O)c[nH]c2cc1Cl`: the max response was 6.49%.

For `Fc1cccc(/C=N/N=C/c2cccc(F)c2)c1`, the max response was 22.7%.

Turning to `COc1ccc(NC(=O)/C=C/c2ccc(Cl)cc2)cc1`, the max response is 30.8%. On the same count and under the same terms, the result for `COc1cccc(C(=O)NCCN2CCN(c3ccc(Cl)cc3)CC2)c1` reads 13.6%. The same measure, in the same setting: then `CCc1c(C(=O)NCCc2ccc(N3CCCCC3)cc2)[nH]c2ccc(Cl)cc12`, with 11.6%. For `O=c1[nH]c2ccccc2n1CCCN1CCN(C(c2ccccc2)c2ccccc2)CC1`, the max response was 14.5%. For `CC(=O)N[C@H](C(=O)O)C(C)(C)SN=O`, the max response was 7.76%.

Turning to `O=C(O)c1cc(=O)c2ccccc2[nH]1`, the max response is -5.82%. With `COc1cc(/C=C/C(=O)N2CCN(CC(=O)N3CCCC3)CC2)cc(OC)c1OC`, the max response is -1.2%. Turning to `CN(C)CCCO[C@@H]1[C@H]2OC(C)(C)O[C@H]2O[C@@H]1[C@H](O)CO`, the max response is 19.5%. `C#C[C@]1(O)CC[C@H]2[C@@H]3CCC4=Cc5oncc5CC4(C)[C@H]3CCC21C` (stereo partly specified): the max response is 25.1%. With `O=C1C(SCCO)=C(SCCO)C(=O)c2ccccc21`, the Potency is 1410 nM (active). Consider `CC1(C)C[C@@H]1C(=O)N/C(=C\CCCCSC[C@H](N)C(=O)O)C(=O)O`, for which the max response was 3.26% and 5.48%. Turning to `CC(C(=O)O)c1ccc(C(=O)c2cccs2)cc1` (stereo unspecified), the max response was 13.3%. Take `O=C(c1ccc(Cl)cc1)N1CCN(c2ccc([N+](=O)[O-])c3ncccc23)CC1`: the max response is -0.851%.

Turning to `O=C1NC(=O)/C(=C/c2ccc3nccnc3c2)S1`, the max response was -5.45%.
